Test results as given in PubChem BioAssay AID504333 (National Center for Advancing Translational Sciences (NCATS), 2011).
The whole screen tested about 360,000 compounds, of which about 16,000 (4.4%) were called active. About 9% were inconclusive and are not listed. Calls follow the shape of the dose curve; as a rule, active = well fitted inhibition curve with a large enough effect; inconclusive = small, poorly fitted or top-dose-only effect; inactive = no such curve, though single readings can be large or run the other way. Shown is part of a subset that was picked to be rich in actives.

These compounds were tested against Bromodomain adjacent to zinc finger domain protein 2B (Homo sapiens) (UniProt Q9UIF8) (assay: qHTS Assay for Inhibitors of BAZ2B). Conditions: AlphaScreen BAZ2B-H3K14Ac peptide displacement; series mostly up to 114 µM; activity change, negative = inhibition: at the top concentration.
Sequence of Bromodomain adjacent to zinc finger domain protein 2B (Homo sapiens) (Q9UIF8 whole entry, looked up, the tested form may be a part): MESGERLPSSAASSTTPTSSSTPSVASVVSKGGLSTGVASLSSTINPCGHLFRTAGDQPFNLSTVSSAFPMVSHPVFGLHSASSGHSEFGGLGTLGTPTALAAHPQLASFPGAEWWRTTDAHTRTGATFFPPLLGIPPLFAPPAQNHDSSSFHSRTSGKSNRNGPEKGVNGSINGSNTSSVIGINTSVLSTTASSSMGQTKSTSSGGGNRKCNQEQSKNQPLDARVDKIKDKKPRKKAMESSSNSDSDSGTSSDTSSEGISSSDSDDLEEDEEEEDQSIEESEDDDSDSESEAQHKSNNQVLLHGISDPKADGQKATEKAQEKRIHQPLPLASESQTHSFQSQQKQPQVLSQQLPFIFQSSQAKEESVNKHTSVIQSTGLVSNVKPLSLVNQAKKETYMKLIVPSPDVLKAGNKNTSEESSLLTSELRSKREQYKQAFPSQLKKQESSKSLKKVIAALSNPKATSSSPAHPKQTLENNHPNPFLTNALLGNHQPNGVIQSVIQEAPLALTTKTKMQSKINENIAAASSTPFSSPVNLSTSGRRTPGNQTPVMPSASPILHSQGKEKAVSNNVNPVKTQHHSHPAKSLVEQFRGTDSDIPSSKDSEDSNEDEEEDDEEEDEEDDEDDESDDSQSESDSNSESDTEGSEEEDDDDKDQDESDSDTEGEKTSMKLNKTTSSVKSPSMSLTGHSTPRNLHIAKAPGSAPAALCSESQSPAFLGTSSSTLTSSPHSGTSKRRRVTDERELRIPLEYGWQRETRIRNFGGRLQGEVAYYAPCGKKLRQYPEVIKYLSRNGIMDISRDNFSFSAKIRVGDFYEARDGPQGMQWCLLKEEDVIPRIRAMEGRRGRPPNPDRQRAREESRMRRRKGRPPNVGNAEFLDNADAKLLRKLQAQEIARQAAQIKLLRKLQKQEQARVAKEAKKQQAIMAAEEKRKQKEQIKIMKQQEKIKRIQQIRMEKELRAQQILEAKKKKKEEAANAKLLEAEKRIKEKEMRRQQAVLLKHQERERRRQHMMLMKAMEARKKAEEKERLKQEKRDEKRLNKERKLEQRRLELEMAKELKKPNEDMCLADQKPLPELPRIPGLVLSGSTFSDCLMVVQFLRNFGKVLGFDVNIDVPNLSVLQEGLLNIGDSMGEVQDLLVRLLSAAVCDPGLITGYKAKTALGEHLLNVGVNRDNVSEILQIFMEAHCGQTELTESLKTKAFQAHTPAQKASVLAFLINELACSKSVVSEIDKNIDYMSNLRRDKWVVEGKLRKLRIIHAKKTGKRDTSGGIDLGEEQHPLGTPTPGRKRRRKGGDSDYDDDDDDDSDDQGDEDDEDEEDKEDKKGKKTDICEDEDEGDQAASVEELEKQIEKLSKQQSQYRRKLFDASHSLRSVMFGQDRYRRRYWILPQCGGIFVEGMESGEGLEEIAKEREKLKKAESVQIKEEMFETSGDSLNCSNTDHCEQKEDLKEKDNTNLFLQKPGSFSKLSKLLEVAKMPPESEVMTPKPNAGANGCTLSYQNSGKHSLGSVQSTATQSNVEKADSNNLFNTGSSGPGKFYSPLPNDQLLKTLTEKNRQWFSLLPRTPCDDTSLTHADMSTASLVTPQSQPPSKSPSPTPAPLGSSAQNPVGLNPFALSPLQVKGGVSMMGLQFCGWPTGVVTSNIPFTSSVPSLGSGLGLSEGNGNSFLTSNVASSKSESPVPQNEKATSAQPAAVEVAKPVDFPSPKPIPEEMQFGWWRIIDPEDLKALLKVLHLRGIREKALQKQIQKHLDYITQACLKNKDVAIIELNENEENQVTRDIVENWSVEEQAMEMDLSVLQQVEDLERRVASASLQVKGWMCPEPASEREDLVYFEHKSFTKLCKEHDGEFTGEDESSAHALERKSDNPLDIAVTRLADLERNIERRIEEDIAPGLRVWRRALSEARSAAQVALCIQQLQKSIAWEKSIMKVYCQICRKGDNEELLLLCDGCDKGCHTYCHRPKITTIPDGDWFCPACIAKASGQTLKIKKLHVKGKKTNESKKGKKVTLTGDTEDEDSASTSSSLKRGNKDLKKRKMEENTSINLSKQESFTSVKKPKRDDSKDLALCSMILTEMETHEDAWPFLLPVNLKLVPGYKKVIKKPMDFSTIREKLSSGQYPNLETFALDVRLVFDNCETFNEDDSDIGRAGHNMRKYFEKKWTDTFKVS
Source text: BAZ2B (bromodomain adjacent to zinc finger domain, 2B) belongs to a family of ubiquitously expressed bromodomain containing proteins, which biological function has not yet been elucidated. […] The interaction of BAZ2B with ISWI mediated by the BAZ1 motif has recently been described. […] The protocol is based on the AlphaScreen (PerkinElmer) displacement assay developed by NCGC [5], but uses the peptide ligand Biot-H3K14Ac, a high affinity binding partner for BAZ2B, in an AlphaScreen format. Although AlphaScreen has significant advantages with its utility in a variety of epigenetic target assays, the primary screening data provided in this deposition should be used with caution due to the prevalence of screening artifacts. The top compound concentration tested was 110uM in this assay, which increases number of actives and potential artifacts. An AlphaScreen counterscreen is highly recommended to be run against any putative actives to eliminate non-specific artifacts. Alternatively, one can use other AlphaScreen assays in PubChem to filter out promiscuous hits. Eberharter, A. et al. ACF1 improves the effectiveness of nucleosome mobilization by ISWI through PHD-histone contacts. The EMBO journal 23, 4029-4039. 2004. PMID: 15457208 [2] Jones, M.H. et al. A novel family of bromodomain genes. Genomics 63, 40-45. 2000. PMID: 10662543 [3] Yasgar, et al. Compound Management for Quantitative High-Throughput Screening. JALA. 2008 Apr;13(2):79-89. PMID: 18496600 [4] Inglese, et al. Quantitative high-throughput screening: a titration-based approach that efficiently identifies biological activities in large chemical libraries. Proc Natl Acad Sci. 1;103(31):11473-8. 2006. PMID: 16864780 [5] Quinn et al. A chemiluminescence-based method for identification of histone lysine methyltransferase inhibitors. Mol Biosyst 6(5): 782-8. 2010. PMID: 20567762 [6] Baell,Holloway. New substructure filters for removal of pan assay interference compounds (PAINS) from screening libraries and for their exclusion in bioassays. J Med Chem. 53(7):2719-40. 2010. PMID: 20131845 NIH Molecular Libraries Probe Production Network [MLPCN] NIH Chemical Genomics Center [NCGC] Structural Genomics Consortium (SGC) NIH Grant: 5U54 MH084681-02
To each well of a 1,536w plate, 2ul of BAZ2B protein (final 50nM) and 1ul biotinylated histone peptide acetylated at Lys14 [b-H3(5-23)K14Ac] (final 50nM) were added in 1x PBS buffer, pH 7.4, containing 0.01% Tween-20, using a nanoliter dispenser. Formation of a protein-peptide complex proceeded at room temperature for 30 min. A Kalypsys pin-tool was employed to transfer 23 nL of library compound solution in DMSO to each well. Following a 30 min incubation of the protein-peptide complex with compounds at room temperature, a mixture of 40 ug/mL each streptavidin-coated donor and nickel chelate acceptor AlphaScreen beads (final 10 ug/mL) were added in a 1ul dispense for a final volume of 4ul. A brief centrifugation followed (1000rpm, 1 min) and were then incubated protected from the light for 20 min at room temperature. Plates were read on an EnVision multilabel plate reader using the 1,536 plate HTS AlphaScreen aperture (excitation time 80 ms, measurement time 240 ms).
% is scaled to controls: 0 for no effect and ±100 for the full control effect; potency is read from the fitted curve at half-maximal effect.
Also: nearly all actives have a fitted effect of over 60% in size.

Activity change, negative = inhibition, inactive:
COc1ccc(CCNC(=O)CCc2c(C)nc3c(c(C)nn3-c3ccc(C)c(C)c3)c2C)c(OC)c1OC -17%, NC(=O)CCN1CCN(S(=O)(=O)/C=C/c2ccccc2)CC1 3.29%, CCOCCCNc1nc(-c2ccccc2)nc2ccccc12 6.2%, COC(=O)CC1Oc2ccccc2-n2cc(-c3ccccc3)nc21 (stereo not drawn) -31.9%, COc1cc(C)ccc1OCCSc1nc2ccc(NC(=O)c3ccc(C)cc3)cc2s1 -4.01%, Cc1ccc(Nc2nnc(-c3ccc(C)c(S(=O)(=O)N4CCCCC4)c3)c3ccccc23)cc1 8.32%, O=C(CSc1nc2nccnc2c(=O)n1CCc1c[nH]c2ccccc12)Nc1ccccc1F 3.9%, COc1cc(OC)c(NC(=O)c2c3c(nn2C)-c2ccccc2SC3)cc1Cl -15.7%, COc1cc(C)cc(CN2CCC(Cc3ccccc3)CC2)c1O -25.9%, COc1ccc(NC(=O)c2sc(N)nc2-c2ccccc2)cc1 -2.58%, COc1ccc(/C=C(\C#N)c2c[nH]c3ccccc23)cc1 3.05%, CCCNC(=O)c1ccc2c(c1)ncn2-c1ccc(C)cc1C -0.425%, Cc1c(-c2nsc(NC(=O)c3cccc(Cl)c3)n2)nnn1-c1ccccc1C(F)(F)F -1.61%, Cc1cc(C)cc(NC(=S)NCc2ccc(F)cc2)c1 -0.9%, O=C1CSC2(C(=O)N(Cc3ccccc3)c3ccccc32)N1c1cccc(F)c1 (stereo not drawn) -33%, COC(=O)C1=C(C)N(C)C(=S)NC1c1ccccc1 (stereo not drawn) 6.05%, COc1ccc(OC)c(CNC(=O)c2c3c(nc4ccccc24)C(=O)N(C2CCCCC2)C3)c1 -9.86%, O=c1[nH]n(-c2ccc([N+](=O)[O-])cc2)c(=O)c2ccccc12 20.8%, Brc1ccccc1C1N=C(c2ccccc2)NO1 (stereo not drawn) 9.17%, Cc1c(-c2nc(-c3ccc4c(c3)OCO4)no2)nnn1-c1ccc(Br)cc1F -12.6%, COc1ccc(OCCCn2c(C)nc3cc(C)c(C)cc32)cc1 -28.9%, CCS(=O)(=O)N1CCc2cc(C(=O)NCc3ccc(C)cc3)ccc21 -4.46%, Cc1cc(F)ccc1NS(=O)(=O)c1ccc(-n2cccn2)cc1 -2.31%, Cc1cc2c(cc3c(SCc4nc(-c5ccccc5)oc4C)nnc(C)n32)o1 -15.2%, O=[N+]([O-])c1ccc(F)cc1Oc1nc(-c2cccnc2)nc2ccccc12 -16.4%, O=C(COc1ccc(Cl)cc1)N(Cc1ccco1)Cc1ccco1 -14.8%, CN(C)c1ccc(C(CNS(=O)(=O)c2cc(F)ccc2F)N2CCOCC2)cc1 (stereo not drawn) -25.9%, O=C(Cc1ccc(S(=O)(=O)N2CCOCC2)s1)NCCC(c1ccccc1)c1ccccc1 -36.3%, CC1(C)CC(=O)C(N=Nc2ccc(S(=O)(=O)N3CCCCCC3)cc2)=C(O)C1 -3.64%, CCOC(=O)N1CCN(C(=O)C(C)NC(=O)c2ccco2)CC1 (stereo not drawn) -1.89%, COc1ccc(-c2cn3c(n2)sc2cc(C(=O)Nc4ccc(F)cc4)ccc23)cc1 1.57%, CC[C@H](C)[C@@H](C(=O)N1CCNCC1)n1cc([C@@H](N)Cc2ccc(O)cc2)nn1 -27.4%, O=C(Cn1c(=O)n(-c2ccc(F)cc2)c(=O)c2sc3ccccc3c21)NC1CCCC1 -9.41%, Cc1cc(C(=O)NNC(=O)c2ccccc2O)c(C)o1 -5.59%, COc1ccc(-c2nc(SCC(=O)N3CCCCC3C)n[nH]2)cc1 (stereo not drawn) 2.94%, CC(=O)c1sc(N/N=C\c2ccc(C)cc2)nc1C -3.67%, COc1cccc(-c2nnc(SCC(=O)N3CCC(C)CC3)o2)c1 2.96%, c1ccc(-c2cc(-c3nnc4sc(-c5ccccn5)nn34)[nH]n2)cc1 -21.7%, OCCNCc1cccc(OCc2ccccc2Cl)c1 -19%, O=[N+]([O-])c1cc(C(F)(F)F)ccc1NCCc1ccncc1 -9.78%, COc1ccc(CCNc2nc(-c3ccc(Cl)cc3)cc(C(F)(F)F)n2)cc1OC -0.128%, Cc1ccc(OCc2nc(C#N)c(N3CCCC3)o2)cc1 7.75%, CC(=O)c1ccc(NC(c2ccc(F)cc2)c2nnc(-c3ccccc3)o2)cc1 (stereo not drawn) -12.5%, CC(=O)Nc1cccc(NC(=O)CSc2nccn2Cc2ccc(F)cc2)c1 -24.5%, COc1ccc(-c2onc(C)c2C)cc1S(=O)(=O)NCc1cccs1 -0.451%, CC(=O)c1ccc(NC(=O)CSc2c(C(C)C)cnc3c2c(=O)n(C)c(=O)n3C)cc1 4.33%, O=C(CN1C(=O)COc2ccccc21)NCCN1CCc2ccccc2C1 -19.6%, Cc1ccc(CCNC(=O)c2ccc(CNS(=O)(=O)c3ccc(C)cc3)cc2)cc1 0.772%, COc1ccc(CNC(=O)CCN2C(=O)c3ccccc3C2=O)cc1 -3.11%, CN1C(=O)C(CC(N)=O)N(NC(=O)c2ccc(Cl)cc2)C1=S (stereo not drawn) -6.62%, CNc1ccc(-c2nc(-c3ccccc3C)no2)cc1[N+](=O)[O-] -24.4%

Potency, active:
Clc1c(OCCCn2ccnc2)ccc2ccccc12 39.8 µM, Cc1nn(-c2ccc([N+](=O)[O-])cc2)c(N)c1-c1ccccc1 70.8 µM, Cc1ccc(CN2CCN(c3ncccn3)CC2)c(C)c1 50.1 µM, COc1ccccc1Nc1nc(N)nc(CN(C)C2CCCCC2)n1 10 µM, N#Cc1ccc(CSc2nnc(-c3ccccn3)n2-c2ccc(Cl)cc2)cc1 50.1 µM, CC(C)(C)OC(=O)NCCCCCNC(=O)c1[nH]cnc1C(=O)Nc1nccs1 31.6 µM, C=CC[n+]1c(-c2ccc(C)cc2)csc1NNC(=O)Nc1ccccc1 31.6 µM, COc1ccc(-c2oc3ncn(Cc4ccco4)c(=N)c3c2-c2ccc(OC)cc2)cc1 28.2 µM, CC(=O)c1cc(C#N)c(N2CCCCC2)nc1C 56.2 µM, Nc1ccc(Nc2cc(O)c3ncccc3c2)cc1 7.08 µM, CN1C2CCC1/C(=C\c1ccccc1Cl)C(=O)/C2=C\c1ccccc1Cl 39.8 µM, O=C(NCCCNCc1ccccc1)c1ccc(/C=N/O)nc1 50.1 µM
